# BRCA1 expr up = qHTS Assay to Identify Small Molecule Activators of BRCA1 Expression; MCF7-BRCA1-FFLuc reporter, luminescence, 48 h; response scale: scaled: vehicle 0%, 10 µM genistein 100%; Potency, µM (doses to about 46.1 µM), inactives show top-dose activation, most hits filed as activators; 380,000 compounds, 1.1% hits; AID 624202, 2012; note: potency is the fitted concentration of half-maximal effect; nearly all actives have a fitted effect of over 80% in size
#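 MCF7-BRCA1-FFLuc cells, 2000/well in phenol-red-free MEM, attached 2 h then treated 48 h at 37 C. Luciferase luminescence read 15 min after reagent; normalized to genistein maximum activation (10microM) and DMSO, concentration-response fitted.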
# ELG1 repair inh = qHTS screen for small molecules that inhibit ELG1-dependent DNA repair in human embryonic kidney (HEK293T) cells expressing luciferase-tagged ELG1; HEK293T ELG1-luciferase reporter, luminescence, 16 h; DNA damage induced by 5-fluorouridine; Potency, µM (top dose mostly 46.1 µM), without a hit: at the top dose activity change, negative = inhibition, most hits filed as inhibitors; 330,000 compounds, 2.3% hits; AID 504467, 2011; note: potency is the fitted concentration of half-maximal effect; % is set by controls: 0 for no effect and ±100 for the full control effect; nearly all actives have a fitted effect of over 55% in size
#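 Cells (2,000 per well) received 5-fluorouridine plus test compound or DMSO and were incubated 16 hr at 37 °C, 5% CO2. Luciferase activity was read by luminescence 30 min after ONE-Glo addition; signal suppression marked inhibition of damage-induced ELG1 function.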
# Nrf2 ARE act = qHTS of Nrf2 Activators; AREc32 ARE-luciferase reporter (MCF7-derived line), luminescence, 24 h; 410,000 compounds, 0.31% hits; Potency, µM (top dose mostly 46.1 µM), without a hit: at the top dose activation, hits mostly activators; AID 624171, 2012; note: potency is the fitted concentration of half-maximal effect; % of control where 0% means no effect; nearly all actives have a fitted effect of over 65% in size
#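 AREc32 cells carrying an ARE-driven firefly luciferase, 1000 cells/well in OPTI-MEM with 5% FBS, dosed after overnight attachment and incubated 24 hr at 37 deg C. Steady-Glo luminescence read after 30 min at RT.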
# IL2 activator = qHTS of IL-2 Activators; activation, % (series mostly up to about 46 µM); IL-2 activation reporter assay, cell-based qHTS; stimulated with anti-CD3/CD4/CD28 beads; in transgenic mouse T cells; 360,000 compounds, 0.065% hits; AID 652025, 2013; in the data active = activation above about 50%; inconclusive = mostly about 30% to 49%; note: 0% is about no effect
#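 Unstimulated transgenic mouse T cells, 750 per well, received compound and, after 60 minutes, anti-CD3/anti-CD4 bead plus anti-CD28 stimulation. EGFP and DsRed were quantified after 18 hours.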
# * marks the source's active call; other numbers are inactive results; ? = inconclusive; . = not tested or not shown; [ ] = remark or other dose. Only some compounds are listed: those with a hit (about 3.1% of all), similar ones and a draw of the others. Unless noted, calls come from the whole dose curve; as a rule, active = well fitted curve in the direction sought with a large enough effect; inconclusive = small, poorly fitted or top-dose-only effect, or another doubt; inactive = no such curve, though single readings can be large; an effect the other way counts as inactive or inconclusive.
SMILES,BRCA1 expr up,ELG1 repair inh,Nrf2 ARE act,IL2 activator
Cc1c(NC(=O)c2cc(-c3ccc(F)cc3)nc3ccccc23)c(=O)n(-c2ccccc2)n1C,-18.6%,8.2µM*,2.4%,0.0
O=[N+]([O-])c1cccc(/C=N\N2CCN(Cc3ccccc3Cl)CC2)c1,38.7%,?,-0.8%,-1.9
COc1cccc(-c2nnc(SCC(=O)N3CCOCC3)o2)c1,12.6µM*,?,-0.6%,0.7
O=C(N/N=C/c1sc(N2CCOCC2)nc1-c1ccccc1)c1ccccc1O,-59.4%,18.4µM*,-0.2%,-0.8
COc1cc2nc(C3CCC3)nc(N3CCN(c4ccccc4OC)CC3)c2cc1OC,-82.6%,11.6µM*,-1.8%,-0.7
O=C(c1cc2ccccc2o1)N(Cc1nnc(-c2ccccc2Cl)o1)C1CC1,-19.0%,?,13.3%,1.1
Fc1ccc(/C=C2\CCCC3=C2Nc2ncnn2C3c2ccc(F)cc2)cc1 (centres undefined),-98.0%,4.61µM*,-3.0%,-2.4
COc1ccccc1N(CC(=O)NCCSCc1ccc(C)cc1)S(=O)(=O)c1ccccc1,-46.3%,16.4µM*,-1.2%,-0.8
O=C(NN/C(=N/S(=O)(=O)c1ccc(Cl)cc1)c1ccccc1)c1cccc(Cl)c1,7.6%,?,4.47µM*,0.1
O=C(Nc1sc2c(c1C(=O)O)CCCC2)c1ccc(F)cc1,92.0%,?,-0.2%[9.22 µM],-1.4
COc1ccc(C2C3=C(Nc4ncnn42)c2ccccc2CCC3)cc1 (centres undefined),-3.0%,2.8%,-0.3%,1.2
COc1ccc2nc3sc(C(=O)N4CCN(c5ccc(F)cc5)CC4)cc3cc2c1,6.8%,.,0.3%,.
CC(C)N(Cc1ccccc1)c1ncnc2c1nnn2C,.,.,-0.4%,.
NC(=O)c1ccc(N2CCCCCC2)c([N+](=O)[O-])c1,-0.3%,6.8%,-0.2%,0.1
O=C(c1cnn(-c2ccccc2)c1)c1cc(F)ccc1O,10µM*,?,?,-1.8
O=C(NNCc1ccc(O)cc1)c1ccccc1Cl,12.6µM*,?,-0.1%,-0.2
COc1cccc(NC(=O)CSc2nc3ccccc3c(=O)n2C)c1,-17.1%,9.2µM*,3.2%,-0.1
COC(=O)CCCNC(=O)c1ccc2oc(CCCc3ccccc3)nc2c1,47.7%,?,4.3%,-0.6
O=C1NCCN/C1=C\C(=O)c1cccc(Br)c1,11.2µM*,?,18.0%,0.4
Cc1ccc(-c2cc(C(=O)NCc3cnn(C)c3C)c3cc(Br)ccc3n2)cc1,80.9%,10.7%,5.1%,0.4
CN(C)C(=O)CNc1ccn2nc(-c3cccc(Cl)c3)cc2n1,5.01µM*,.,6.0%,0.0
CC1CCc2c(sc(NC(=O)CCc3nc4ccccc4c(=O)[nH]3)c2C#N)C1 (centres undefined),-25.3%,12.0%,2.4%,-0.7
C=CC[C@@H](CC(=O)OC(C)(C)C)C(=O)OC[C@H]1CCCN1C(=O)[C@@H](CC=C)CC(=O)N[C@H](CO)Cc1ccccc1,-30.1%,16.4µM*,0.1%,-0.2
Cc1cccc(C(=O)NNC2=C(C(=O)C(F)(F)F)CCC2)c1O,-57.5%,20.6µM*,7.1%,0.7
CC(=O)c1ccc(N2CCN(C(=O)c3cc(-c4cccnc4)nc4ccc(Br)cc34)CC2)cc1,-3.6%,16.4µM*,3.5%,1.8
SMILES,BRCA1 expr up,ELG1 repair inh,Nrf2 ARE act,IL2 activator
COc1ccc(OC)c(NC(=O)CN(c2ccc(C(C)C)cc2)S(=O)(=O)c2c(C)noc2C)c1,-77.3%,8.2µM*,3.0%,-3.1
Nn1c(SCc2ccccc2)nc2ccccc21,3.16µM*,?,4.5%,0.1
Cc1cc(C)cc(NC(=O)C2CCN(S(=O)(=O)c3cccc(-c4noc(C)n4)c3)CC2)c1,.,.,1.1%,.
C=CCC(Nc1ccccc1)C12C=CC(O1)C(C(=O)OC)=C2C(=O)OC (centres undefined),-88.8%,-6.2%,11.2µM*,-0.8
O=C(c1cnn(-c2ccccc2)c1)c1ccccc1O,?,?,7.6%,-4.4
Oc1ccc(Oc2ccc3c(C(F)(F)F)cc(C(F)(F)F)nc3n2)cc1,-42.4%,18.4µM*,-0.6%,-0.5
COc1ccc(N/C=C2\CCOC2=O)cc1,-23.1%,19.0%,1.9%,-1.1
C[C@H]1COC(=O)[C@H](Cc2ccc(F)cc2)C/C=C\C[C@@H](CC(=O)N(CCO)Cc2ccccc2)C(=O)N1,7.3%,-17.5%,2.0%,-2.7
CCc1nn(CC(=O)Nc2ccc(N(CC)CC)cc2C)c(=O)c2cc3sccc3n12,.,.,-0.5%,.
